# Compounds without any hit were thinned out: in the full panel of roughly 83,000, 20% have a hit.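 Assay: single dose, 48 h. Readout: percent growth (0 = no net growth; negative = cell death). Active: <10.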 A number with no mark means an inactive call. The source made the active and inactive calls.
# Assays:
# Assay in all cases: NCI-60 one-dose screen, 48 h (100 = growth as untreated, 0 = no growth, -100 = all killed)
# Conditions in all cases: 10 µM unless noted
# [1] = test system: T-47D breast
# [2] = test system: BT-549 breast
# [3] = test system: MDA-MB-435 melanoma
# [4] = test system: SW-620 colon
# [5] = test system: MCF7 breast
# [6] = test system: HCT-116 colon
# [7] = test system: HCC-2998 colon
# [8] = test system: KM12 colon
Compound,growth [1],growth [2],growth [3],growth [4],growth [5],growth [6],growth [7],growth [8]
CC1=NN(c2ccc(S(=O)(=O)O)cc2)C(=O)C1N=Nc1ccc(-c2ccc(N=Nc3ccc(OS(=O)(=O)c4ccc(C)cc4)cc3)c(S(=O)(=O)O)c2)cc1 (stereo unspecified),90.3%,68.4%,95.1%,103%,88.7%,93.9%,104%,105%
COc1ccc(-c2conc2-c2ccccc2)cc1,52.8%,29.6%,-45.4% (active),19.8%,16%,12.3%,19.5%,9.21% (active)
COc1ccc(-c2cnc3ccccc3n2)cc1,96.7%,95.1%,94.4%,96.6%,105%,99.2%,95.4%,92.7%
CCCCCCNC(=O)Oc1ccc(/C(=C(\C)c2ccc(Cl)cc2)c2ccc(OCCN3CCCCC3)cc2)cc1,29.1%,64.4%,52.6%,7.33% (active),7.75% (active),6.05% (active),62.9%,36.5%
Cc1onc2c(-c3ccccc3)n[nH]c(=O)c12,83.3%,67.7%,96.9%,111%,89.8%,104%,94.8%,107%
NCCCNc1nc2ccc(Cl)cc2c2c(=O)c3cc(F)ccc3sc12,76.3%,106%,30.8%,-79% (active),47.2%,-47.8% (active),-40.8% (active),11.8%
Nc1ccccc1-c1cc2c(c3c1[nH]c1ccccc13)CCCCC2,86.8%,108%,112%,96.2%,76%,76.3%,106%,88.9%
COc1c(B(O)O)cc(C)cc1-c1nc2ccc3[nH]ncc3c2c2c1CCCC2,78.5%,24.2%,22.5%,8.73% (active),54.6%,21.3%,62.9%,30.6%
CN1CCN(c2ccc(-c3cc4c(Nc5ccc(F)c(Cl)c5)ncnn4c3)cc2)CC1,63.4%,98.5%,76.4%,25.2%,45.3%,15.7%,53.8%,13.8%
N#CC1=C(N)Oc2c(sc3c(Br)cccc23)C1c1ccc([N+](=O)[O-])cc1 (stereo unspecified),64.9%,28.8%,-58.4% (active),18.1%,10.2%,8.77% (active),10.2%,8.9% (active)
O=c1c2cccc(Cl)c2sc2c(NCCCNCCO)nc3ccccc3c12,42.7%,80.1%,-87.1% (active),-97.6% (active),15.3%,-58.9% (active),-88% (active),-62.1% (active)
CCCCCCCCCCCCCCCCCCOc1ccccc1CCCOP(=O)(O)OCC[N+](C)(C)C,87.8%,77.4%,91.6%,69.2%,60.5%,44.9%,50.9%,13.2%
Cc1cc(=O)oc2cc(OC(=O)N3CCN(C)CC3)ccc12,105%,112%,101%,100%,89.6%,99.4%,110%,101%
O=c1ccc(N=Nc2ccc([N+](=O)[O-])cc2)ccc1O,16.8%,97.3%,21.8%,15.4%,7.16% (active),32.3%,22.3%,16.7%
COc1cc(C(=O)c2cnc(-c3cccc4[nH]ccc34)[nH]2)cc(OC)c1OC,70.6%,40.2%,-34.8% (active),19.7%,22.4%,-8.06% (active),20.9%,4.18% (active)
Cc1ccc2sc3c(NCCCN)nc4ccccc4c3c(=O)c2c1,54.6%,96.8%,-71.7% (active),-79.7% (active),-21.2% (active),-53.2% (active),-86.1% (active),-74.6% (active)

Compound,growth [1],growth [2],growth [3],growth [4],growth [5],growth [6],growth [7],growth [8]
CCc1ccc(Oc2c(-c3ccc(OCc4ccc(Cl)cc4)cc3O)nn(C)c2C(F)(F)F)cc1,-8.15% (active),-12% (active),1.36% (active),7.28% (active),6.53% (active),-62.4% (active),12.8%,-5.25% (active)
Cc1cc(N2CCCC2)nc(N(CCCNc2ccnc3cc(Cl)ccc23)Cc2ccccn2)n1,68.6%,64.9%,19.1%,44.5%,47.3%,16.3%,79.5%,63.8%
O=[N+]([O-])c1ccccc1NCSc1ccc(Cl)cc1,93.3%,69.2%,93.8%,101%,91.9%,83.8%,84.3%,79.2%
Cc1ccc(/C=N\NC(=O)c2[nH]c3ccc(F)cc3c2-c2ccccc2)cc1,75.4%,36.8%,-13.8% (active),25.7%,15.3%,10.8%,-24.8% (active),-0.0461% (active)
O=C1CCC/C=C\C[C@H]2C=CC(=O)/C2=C/C[C@H](CCc2cccc(C(F)(F)F)c2)O1,-28% (active),-29.3% (active),-42.1% (active),-32% (active),-6.2% (active),-82% (active),-74.4% (active),-63.5% (active)
Cc1ccc(C(=O)NCCNc2nccc(-c3c(-c4cccc(F)c4)nc4sccn34)n2)cc1,42.4%,55.2%,41.6%,61.8%,27.2%,27%,64.2%,77.5%
Cc1ccc(C2CC(c3ccc(Nc4ccnc5cc(Cl)ccc45)cc3)=NN2C=O)cc1 (stereo unspecified),38.3%,56.8%,16.3%,68%,35.2%,57.6%,53.2%,50.2%
COc1cc(C(=O)N2N=C(c3ccc(S(C)(=O)=O)cc3)CC2c2ccco2)cc(OC)c1OC (stereo unspecified),59.3%,48.5%,6.67% (active),42.3%,37%,50.6%,59.9%,49.7%
Cc1cc(-c2cc(C)c(N)cc2C)c(C)cc1N,90.4%,92.3%,6.88% (active),100%,80.7%,78.8%,104%,75.2%
O=C1NC(=O)C(Cn2cnc3ccccc32)N1 (stereo unspecified),106%,110%,100%,99.3%,92.1%,109%,103%,102%
NS(=O)(=O)c1ccc(N=Nc2ccc(-c3nn4cc(-c5ccccc5)nc4s3)cc2)cc1,87.6%,84.8%,101%,96.2%,94%,88.8%,104%,95.7%
COc1cc(C(=O)c2cc(C)c3[nH]c4ccc(C)cc4c3c2C)cc(OC)c1OC,39.9%,14.5%,17.5%,31.4%,11.6%,5.32% (active),15.9%,3.84% (active)
CN(C)CCS(=O)(=O)Nc1cc(-c2ccc3ncc(C#N)c(Nc4ccc(F)c(Cl)c4)c3c2)cnc1Cl,-30.5% (active),-60.2% (active),-76.8% (active),-11.1% (active),0.35% (active),-51.6% (active),-83.3% (active),-25.4% (active)
CC1(C)C2CC1C1(/C=N\Nc3ccccc3)C(C2)C(C#N)(C#N)C1(C#N)C#N (stereo unspecified),72.6%,107%,104%,101%,94.8%,83.9%,94.6%,81.3%
O=CN(SSN(C=O)C1CCCCC1)C1CCCCC1,79.2%,137%,110%,92.3%,102%,85.9%,116%,104%
O=C(Cc1ccc2c(c1)OCCO2)Nc1nc2ccc(F)cc2s1,93.6%,89.6%,104%,104%,92.2%,101%,122%,108%

# — PubChem BioAssay (NCI)
